Source: PubChem BioAssay (National Center for Advancing Translational Sciences (NCATS))
Compounds with a hit are over-represented: about 14% of the library has one in this group of screens.
NS1 function inh: qHTS Assay for Inhibitors of Influenza NS1 Protein Function. AID 2326, 2010. Potency, µM (series often up to 46.1 µM). hit rate 0.4% among 270,000; calls by dose curve; also: actives are rising curves; nearly all actives have a fitted effect of over 50% in size
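In this qHTS, NS1 from influenza A is expressed in budding yeast, where it slows growth. Cells are switched from glucose to 2% galactose medium (pH 6.0, -URA), treated with compound, and growth recovery is read at OD600.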
Shiga inhibitor: A qHTS for Small Molecule Inhibitors of Shiga Toxin; inhibition, % at 38.7 µM; AID 2315, 2010; hit rate 9.2% among 290,000; Vero cells, Shiga toxin protein synthesis inhibition reporter; in the data active = inhibition mostly above about 28%, no sharp cut-off; inactive = mostly below about 43%
Giardia FBPA inh: qHTS Assay for Inhibitors of Fructose-1,6-bisphosphate Aldolase from Giardia Lamblia; A8B2U2; purified Giardia FBPA; Potency, µM (series often up to 59.6 µM), usual class: inhibitors; hit rate 0.71% among 290,000; AID 2451, 2010; also: nearly all actives have a fitted effect of over 55% in size
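Giardia FBPA (40 nM reagent) was preincubated 10 min at RT with compound (up to 57.5 uM final), then substrate plus GAPDH/TPI/NAD/arsenate coupling system with diaphorase/resazurin was added; resorufin fluorescence (525/598 nm) was read after 20 min.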
LmPK inh: qHTS Assay for Inhibitors of Leishmania Mexicana Pyruvate Kinase (LmPK). Potency, µM (highest dose often 57.5 µM), most hits filed as inhibitors. hit rate 0.37% among 290,000. purified LmPK, Kinase-Glo ATP luminescence, 1 h. Q27686
Target sequence (Q27686 whole entry, looked up): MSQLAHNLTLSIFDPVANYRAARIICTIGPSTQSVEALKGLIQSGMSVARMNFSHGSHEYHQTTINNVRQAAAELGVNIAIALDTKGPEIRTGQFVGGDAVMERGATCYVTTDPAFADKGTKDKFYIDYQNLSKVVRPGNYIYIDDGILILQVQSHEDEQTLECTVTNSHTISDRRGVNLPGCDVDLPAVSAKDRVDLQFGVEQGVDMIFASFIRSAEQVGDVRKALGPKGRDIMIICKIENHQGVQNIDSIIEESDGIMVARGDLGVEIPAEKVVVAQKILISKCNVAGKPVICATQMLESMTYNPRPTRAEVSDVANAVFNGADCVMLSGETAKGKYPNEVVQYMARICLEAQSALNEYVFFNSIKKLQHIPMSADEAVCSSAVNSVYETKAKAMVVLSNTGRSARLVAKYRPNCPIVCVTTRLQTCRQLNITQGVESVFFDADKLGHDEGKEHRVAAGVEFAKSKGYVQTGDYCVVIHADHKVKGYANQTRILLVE
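Kinase-Glo luminescence read after 1 h RT reaction of 0.1 nM LmPK with 0.5 mM PEP and 0.1 mM ADP. Activity scaled between uninhibited and enzyme-free controls.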
Cycloheximide cs: Cycloheximide Counterscreen for Small Molecule Inhibitors of Shiga Toxin. hit rate 12% among 300,000. max response, %. cell reporter, cycloheximide protein synthesis inhibition counterscreen; in the data active = max response mostly above about 13%, no sharp cut-off; inactive = mostly below about 14%; also: read at 38.3 µM for the half of the compounds with a filed dose
Of the large screens only hits and unclear results are named; the others gave an inactive call. Unless noted, calls follow the shape of the dose curve; as a rule, active = well fitted curve in the direction sought with a large enough effect; inconclusive = small, poorly fitted or top-dose-only effect, or another doubt; inactive = no such curve, though single readings can be large; an effect the other way counts as inactive or inconclusive.

CCn1nc(CC(=O)Nc2nnc(CC(=O)N3CCCC3)s2)c2ccccc2c1=O	NS1 function inh 20µM
Nc1cccnc1Sc1cc(Cl)c(Cl)cc1Cl	none
NC(=O)C1CCCN(C(=O)CCc2nnc(C3(c4ccc(Cl)cc4)CCC3)o2)C1 (centres undefined)	none (no result: Giardia FBPA inh)
Cc1ccc(OCC(=O)Oc2cccc(C)c2C)cc1	none (no result: Shiga inhibitor)
O=C(Nc1nc(-c2ccccn2)cs1)Nc1ccc(F)cc1F	Shiga inhibitor 85, Giardia FBPA inh inconclusive, Cycloheximide cs 35
CC(=O)NC1(C(=O)O)CCCC1	none
CC(=O)c1ccc(OCCCOc2cccc3cccnc23)cc1	none
Fc1ccc(-c2cc(C(F)(F)C(F)F)[nH]n2)cc1	Shiga inhibitor 65, Cycloheximide cs 27
Cc1cc(C)n(CC(O)COc2cccc(OCC(O)Cn3nc(C)cc3C)c2)n1 (centres undefined)	none
O=C(Oc1ccc(-c2ccccc2)cc1)N1CCCCC1	Shiga inhibitor 65, Cycloheximide cs 35
Cc1ccc(OC(=O)c2ccc(S(=O)(=O)N(C)C)cc2)c(-n2nc3ccccc3n2)c1	NS1 function inh inconclusive, Shiga inhibitor 80.7, Cycloheximide cs 34.0
CC(Oc1ccc(Cl)cc1Cl)c1nc(-c2ccccn2)no1 (centres undefined)	Shiga inhibitor 97, Cycloheximide cs 36
CCOc1ccc(NC(=O)c2cnsn2)cc1	Shiga inhibitor 55, Cycloheximide cs 30
CCCC1Cc2c(sc(N)c2C#N)CO1 (centres undefined)	none
Cc1cc(C(=O)O)ccc1N/C=C1\CCCC(C)C1=O (centres undefined)	none
C[N+]1(C)CCc2cc(O)c(O)cc2[C@H]1Cc1ccc(O)c(O)c1	none (no result: Shiga inhibitor, Giardia FBPA inh, LmPK inh, Cycloheximide cs)
COc1ccc(OC)c(CCNC(=O)CSc2ccsc2[N+](=O)[O-])c1	none (no result: NS1 function inh)
CCc1ccc(-c2nc(CS(=O)CC(=O)O)c(C)o2)cc1 (centres undefined)	Shiga inhibitor 53, Cycloheximide cs 46
CC1CN(C(=O)COC(=O)c2cc(=O)c3ccccc3o2)CC(C)O1 (centres undefined)	none
CCOc1ccc(OCc2ccc(C(=O)N3CCCC3)o2)cc1	Shiga inhibitor 54, Cycloheximide cs 24
O=C(NN=C1CCCCCC1)c1c[nH]c2ccccc12	Shiga inhibitor active
CC(C)[C@@H](CC(=O)N[C@@H]1CCNC[C@H]1C(=O)N[C@H](CC(=O)N[C@@H](CCC(=O)O)CC(=O)O)Cc1c[nH]c2ccccc12)NC(=O)C[C@H](CO)NC(=O)[C@@H]1CCCC[C@H]1N	none (no result: NS1 function inh, Shiga inhibitor, LmPK inh, Cycloheximide cs)
COc1ccc2c(c1)C(=O)[C@H](OC(=O)NCc1ccco1)[C@@H](c1ccc(OC)c(Br)c1)O2	none (no result: NS1 function inh, Shiga inhibitor, LmPK inh, Cycloheximide cs)
Cc1ccsc1C(=O)Nc1ccc(F)c([N+](=O)[O-])c1	Shiga inhibitor 53, Cycloheximide cs 35
O=C(Nc1cccc(-c2csc(-c3ccccc3)n2)c1)c1cccs1	none
COc1cc(/C=C/c2cc(C(=O)O)c3ccccc3n2)cc(OC)c1O	none
CN(C)c1ccc(-c2noc(C3CCN(C(=O)Nc4ccc(Cl)cc4)CC3)n2)cc1	Shiga inhibitor 51.6, Cycloheximide cs 15.8
Cc1ccc2nc(N3CCN(Cc4ccc(F)cc4)C3=O)c(C)cc2c1	Cycloheximide cs 20
O=C(CCS(=O)(=O)c1ccccc1)Nc1nc2cc3c(cc2s1)OCO3	Cycloheximide cs 34.3
CC(C)c1cc(C(=O)Nc2ccc3c(c2)OCO3)no1	Shiga inhibitor 55, Cycloheximide cs 30
COC(=O)CC1c2ccccc2C(Cc2ccc3c(c2)OCO3)=C(C)N1C(=O)OC (centres undefined)	none (no result: NS1 function inh, Shiga inhibitor, Cycloheximide cs)
CCC(C)C(=O)Nc1nccs1 (centres undefined)	Giardia FBPA inh inconclusive, Cycloheximide cs 16
CC(C(=O)Nc1ccccc1Br)N1c2cccc3cccc(c23)S1(=O)=O (centres undefined)	none (no result: Giardia FBPA inh)
C(#Cc1ccccc1)CN1CCOCC1	Shiga inhibitor 96, Cycloheximide cs 31 (no result: NS1 function inh)
Cc1c(O)ccc(/C(Cc2ccc3ccccc3n2)=N\O)c1O	none
Cc1ccsc1C(=O)NNC(=O)C1CC=CCC1C(=O)O (centres undefined)	Shiga inhibitor active, Cycloheximide cs 45
